Only some compounds are listed: those with a hit (about 4.6% of all), similar ones and a draw of the others.
D1 ag – human D1 receptor agonism; HEK293 T-REx D1 cells, calcium flux, agonist mode; P21728; AID 504660; activation, % at 2 µM; 360,000 compounds, 1% hits; further: 0% is about no effect
Target sequence (P21728 whole entry, looked up): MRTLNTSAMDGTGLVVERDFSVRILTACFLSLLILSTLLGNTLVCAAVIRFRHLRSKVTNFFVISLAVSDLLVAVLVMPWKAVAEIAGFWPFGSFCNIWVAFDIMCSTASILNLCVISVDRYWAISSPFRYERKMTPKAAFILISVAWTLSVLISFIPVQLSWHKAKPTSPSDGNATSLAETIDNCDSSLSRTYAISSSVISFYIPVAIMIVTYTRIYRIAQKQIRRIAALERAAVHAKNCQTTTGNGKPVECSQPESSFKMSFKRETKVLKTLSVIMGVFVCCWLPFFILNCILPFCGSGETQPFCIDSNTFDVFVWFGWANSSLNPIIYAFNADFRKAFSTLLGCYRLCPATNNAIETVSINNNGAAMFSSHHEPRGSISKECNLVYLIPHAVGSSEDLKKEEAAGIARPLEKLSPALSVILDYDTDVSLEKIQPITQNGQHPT
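Inducible HEK293 T-REx D1 cells, force-coupled to calcium signalling, were plated at 4000 cells/well with tetracycline and held overnight at 30 C. After no-wash calcium dye loading, compound-evoked calcium rise over 180 s flagged agonists.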
TRHR ag – agonists of human TRH receptor | activation, % at 2 µM | AID 493084 | P34981 | 360,000 compounds, 0.18% hits | TRHR cells, calcium flux fluo-8, FDSS agonist mode; further: 0% is about no effect
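TRHR-expressing cells loaded with fluo-8 calcium dye; 23 nL library compound pin-transferred, kinetic FDSS fluorescence (Ex 480/Em 530) recorded about 180 s for agonist-induced calcium release, before a 10 nM TRH EC20 addition for potentiator mode.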
D1 antag – antagonists of human D1 dopamine receptor | 360,000 compounds, 3.2% hits | activity change, negative = inhibition, % at 10 µM | HEK293 TREx D1 cells, calcium flux, dopamine EC80; active compounds read low; in the data active means activity change below about -30%; further: on the % scale 0 is the no-effect control and ±100 the full control effect
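Compound effects on dopamine-evoked calcium signalling were measured in tetracycline-induced HEK293 Trex D1 cells. Dopamine at EC80 followed a 180 s compound pre-read, and fluorescence was tracked kinetically for 180 s more.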
D1 potentiator – potentiators of human D1 dopamine receptor | P21728 | potentiation, % at 10 µM | HEK293 TREx D1 cells, calcium flux, dopamine EC20 potentiation | 360,000 compounds, 0.036% hits; in the data active means potentiation above about 30%; further: 0% is about no effect
TRHR enhancer – allosterically enhances the human TRH receptor. TRHR cells, fluo-8 calcium fluorescence, EC20 TRH enhancement. P34981. 360,000 compounds, 0.66% hits. enhancement, % at 2 µM; in the data active means enhancement above about 30%; further: 0% is about no effect
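Enhancer read-out: after compound pinning and an initial kinetic agonist-mode read, an EC20 of TRH (10 nM final) was injected and fluo-8 calcium signal (Ex 480/Em 530) followed at 1 s/cycle for 100 cycles in TRHR-expressing cells.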
An asterisk follows results filed as active; / = not tested or not shown. Unless noted, no stated cut-off is given here; in the data, active means activation above about 30%; inactive means the rest.

SMILES | D1 ag | TRHR ag | D1 antag | D1 potentiator | TRHR enhancer
COc1ccccc1NC(=S)N1CCNC(=O)C1CC(=O)Nc1cccc(C)c1 (configuration not stated) | 1 | -1 | 6 | -6 | -4
Cc1ccccc1NC(=O)c1ccccc1NC(=O)c1cccs1 | -2 | -1 | 14 | -5 | -5
CCOc1cccc2cc(-c3nc4sc5c(c4c(=O)[nH]3)CCC(C(C)(C)C)C5)c(=O)oc12 (configuration not stated) | 1 | 0 | -2 | -3 | 10
O=C(NCCc1ccccc1Cl)C1CCC(=O)N(C2CCCCCC2)C1 (configuration not stated) | 0 | 0 | 15 | 1 | 4
CC(=O)Oc1cccc(N2C(=O)c3cccc4c([N+](=O)[O-])ccc(c34)C2=O)c1 | 3 | 5 | -54* | -9 | -5
CCC1=Nc2cc(C(=O)NCCN3CCCC3)ccc2Sc2ccccc21 | 16 | 1 | -30* | -8 | 4
Cc1c(N(C)C)nc2ccccc2c1N | 2 | 1 | -9 | -2 | -2
O=C(NCc1ccco1)/C(=C/c1ccc(Br)cc1)NC(=O)c1ccco1 | 1 | 0 | 2 | -2 | -6
[O-][N+]1=c2ccc(Nc3ccccc3)cc2=NC12CCCCC2 | 1 | 1 | -55* | -10 | 1
CCc1ccccc1Nc1cc(C(=O)NC(C)c2ccccc2)c2ccccc2n1 (configuration not stated) | 0 | -1 | -9 | 0 | -3
Cc1cc(C)cc(C(=O)OCC(=O)N2CCCCCC2)c1 | 0 | 0 | -30* | -11 | -17
CC(C)(C)NC(=O)[C@]1(C)CCC[C@@]2(C)C3CC[C@@]4(C)C[C@]3(CCC21)CC4=O (some centres not stated) | -4 | 0 | / | -4 | -9
CCOC(=O)C1C(=O)NC(N2CCN(Cc3ccccc3)CC2)=NC1c1ccco1 (configuration not stated) | 1 | 0 | -36* | -1 | 0
CC1Sc2ccc(S(=O)(=O)CCC(=O)N3CCN(c4cccc(Cl)c4)CC3)cc2NC1=O (configuration not stated) | 10 | -1 | -42* | 5 | 0
CCOC(=O)CC(NC(=O)c1cc2cc(OC)ccc2oc1=O)c1ccc(OC)cc1 (configuration not stated) | 0 | -3 | -4 | 1 | -3
Cc1ccc(C)c(NC(=O)Cn2nc(-c3ccccc3)nc2-c2ccccc2)c1 | -1 | 0 | -33* | -1 | 7
Cc1ccc(CNC(=O)CSCc2nc(-c3cccc(C)c3)oc2C)cc1 | 6 | 0 | -10 | 1 | 6
Cc1ccc(CNC(=O)C2CCC(=O)N2Cc2ccc(C)cc2)cc1 (configuration not stated) | 1 | 0 | -40* | -4 | 1
CCN(c1ccccc1)c1nnc(NC(=O)Nc2ccc(Br)cc2F)s1 | 5 | 0 | -23 | -3 | -4
O=C(CN(Cc1ccccc1)C(=O)c1csnn1)NCc1ccccc1 | 0 | -1 | -67* | -7 | -1
Cc1ccc(C2NC(=O)NC3=C2CCc2ccccc23)cc1 (configuration not stated) | 0 | 0 | -60* | -2 | 0
COc1ccc(-c2nn(-c3cccc(F)c3)c3c2cnc2cc(OC)c(OC)cc23)cc1 | 1 | -1 | -1 | 0 | -3
CCn1cc(C(=O)NCCc2ccc(Cl)cc2)c(=O)c2cc(S(=O)(=O)N3CCOCC3)ccc21 | 0 | 1 | -1 | 5 | -2
CC(C)Nc1nc(NC(C)(C)C)nc(Oc2ccc(=O)n(-c3ccccc3)n2)n1 | 37* | 3 | 4 | 3 | 7
Cc1ccc(Cl)cc1NS(=O)(=O)c1cc2c3c(c1)CC(=O)N3CCC2 | 0 | 1 | / | 0 | -2
SMILES | D1 ag | TRHR ag | D1 antag | D1 potentiator | TRHR enhancer
CCc1ccccc1NC(=O)Nc1cccc(F)c1 | 17 | 1 | -42* | -8 | -2
CCOC(=O)c1ccc(NC(=O)C(C)NS(=O)(=O)c2ccc(OC)cc2)cc1 (configuration not stated) | 8 | -1 | -3 | 0 | 7
COc1ccccc1CCNS(=O)(=O)c1ccc(N2CCCCS2(=O)=O)cc1 | 13 | 0 | -12 | 0 | 0
O=[S+]([O-])(c1ccc2c(c1)OCCO2)N1CCN([S+](=O)([O-])c2c(O)cc(F)cc2F)CC1 | -1 | 2 | -48* | -10 | -6
CCCc1n[nH]c2c1C(=O)CC(C)(C)C2 | 2 | 0 | 9 | 33* | 14
O=c1c2ccccc2sn1-c1ccc(F)cc1 | 65* | 10 | -44* | -6 | 19
COc1ccccc1CNC(=O)Cn1c(=O)oc2cc(S(=O)(=O)N3CCC(C)CC3)ccc21 | -1 | -2 | -20 | -2 | -2
CNC(=O)C1CC(=O)N(CCc2ccc(OC)cc2)C(=Nc2ccc(OC)cc2)S1 (configuration not stated) | 0 | 0 | -3 | -13 | 0
CC(=O)c1c(C)[nH]c(C(=O)Nc2cccc(S(=O)(=O)N(C)c3ccccc3)c2)c1C | 7 | 0 | -44* | -5 | -4
N#CCCN(CCN1CCCC1)S(=O)(=O)c1ccc(-c2ccc([N+](=O)[O-])cc2)cc1 | 39* | 0 | 0 | -6 | -8
CCN(CC)CCNC(=S)Nc1ccc2nc3n(c(=O)c2c1)CCCCC3 | 3 | 0 | -5 | -3 | 9
O=C(CN1CCN(c2ccccc2)CC1)c1ccc2cc[nH]c2c1 | 5 | 4 | -36* | -6 | -3
CSc1ccc(C2CC(=O)Nc3c2c(=O)n(C)c(=O)n3C)cc1 (configuration not stated) | 4 | 1 | -5 | -8 | 4
CCc1ccc(-c2cc(C(=O)N/N=C/c3ccco3)[nH]n2)cc1 | 27 | 0 | -67* | 3 | 0
COc1ccccc1NS(=O)(=O)c1ccc(NC(=O)N2CCCCC2)cc1 | 4 | 0 | -46* | -9 | 5
CCC(=O)N1CCc2cc(S(=O)(=O)NCCC(=O)NCc3ccc(C)cc3)ccc21 | 0 | -1 | -18 | -1 | 5
Cc1ccc(C(=O)O)cc1NC(=S)NCCc1ccccc1 | -1 | 1 | 8 | 7 | 6
O=C(Cn1cnc2c(nnn2Cc2ccc(F)cc2)c1=O)OCc1ccccc1 | 0 | -1 | 2 | -3 | 0
Cc1cc(C)n(CCCNC(=O)c2ccco2)n1 | 1 | 0 | -31* | -6 | -5
C[C@@H]1CCC(=O)N(C[C@@H](C)CSc2ccc(Br)cc2)CC1 | -1 | 0 | -51* | -1 | -2
CCOc1ccc(CCNC(=O)CCc2cn(Cc3ccc(C)cc3)c3ccccc23)cc1 | 12 | 1 | 1 | -7 | -2
Cc1ccc(C2c3[nH]c4ccccc4c3CCN2C(=O)CCc2ccccc2)cc1 (configuration not stated) | 0 | 1 | 0 | -2 | 8
CCOc1ccc(NC(=O)CN2C(=O)NC(C)(c3ccc(OC(F)F)cc3)C2=O)cc1 (configuration not stated) | 38* | 9 | -43* | -15 | -4
NC(=O)C1CN(C(=O)c2nn(Cc3ccccc3)c(=O)c3ccccc23)c2ccccc2O1 (configuration not stated) | 5 | 0 | 26 | 5 | 37*
Cc1ccc(-c2nc3sc4c(N)ncnc4c3c3c2CCCC3)cc1 | 3 | 0 | -61* | -21 | 7
COc1cc(Cl)cc2c1Sc1ccccc1/C2=C/CCN(C)C | 18 | 1 | -62* | -9 | 4
